Screening data deposited in PubChem by Broad Institute.
A selection follows.
aSyn UTR act = Activators via SNCA 5'UTR binding, MLPCN; alpha-synuclein 5'UTR reporter, activators screen; 300,000 tested, 7.1% active; activity score, % (tested at 7.5 µM), hits read low; in the data active = activity score below about -60%
Hits are given with their value; - = inactive.

SMILES	aSyn UTR act
FC(F)(F)c1cccc(N2Cc3ccccc3C2)c1	-71.9
O=C(CN1CCC(NC(=O)c2cccc(F)c2)CC1)Nc1ccc(Br)cc1	-
COc1cccc(NC(=O)C(=S)NC2CCCCC2)c1	-85.4
COc1cccc(COc2ccc3c(C)cc(=O)oc3c2)c1	-164
CCCOc1ccc(-c2cn3ccccc3n2)cc1[N+](=O)[O-]	-114
O=C(Cn1nnc(-c2ccccc2F)n1)N1CCCCC1	-120
O=c1c2[nH]c3ccccc3c2nc2n1CCCS2	-75
O=C(/C=C/c1ccco1)Nc1nc(-c2ccccn2)cs1	-79
CCC(C)(C)NC(=O)CCCSc1nc2ccccc2s1	-154
CC(C)(C)c1ccc(/C=C/C(=O)Nc2cccnc2)cc1	-231.6
COc1ccccc1NC(=O)c1oc2ccc(C)cc2c1C	-203
Fc1ccc(N2CCN(C3=Nc4cccc5cccc3c45)CC2)cc1	-173
O=[N+]([O-])c1cc(-c2nc(-c3ccncc3)no2)cc([N+](=O)[O-])c1	-118
CCC(=O)Nc1cccc(NC(=S)NC(=O)c2cc3ccccc3o2)c1	-133
CCN1CCN(c2cc(C)c3cc(NC(=O)c4cc(OC)cc(OC)c4)ccc3n2)CC1	-98
Cc1ccc(CSc2nnc(-c3ccccn3)n2C)cc1	-92.8
O=C(/C=C/c1ccco1)NCCc1ccccc1	-126
CCn1c(=O)c(C(=O)Nc2ccsc2C(=O)OC)c(O)c2ccccc21	-65.4
Cn1cccc1C(=O)NNC(=O)c1ccccc1Br	-97
CCN(CC)CCn1c(=N)n(CC(=O)c2ccc(C)cc2)c2ccccc21	-125
Cc1c(NC(=O)c2ccc(-c3ccccc3)cc2)cccc1C(=O)O	-85
O=c1oc2c(-c3cccc(F)c3)cc(O)cc2s1	-79
O=[N+]([O-])c1cccc(C2Nc3cccc4cccc(c34)N2)c1	-72
CC(C)c1ccc(NC(=S)NC2CCCCCC2)cc1	-185
O=C(/C=C/c1ccco1)Nc1ccc2nc3n(c(=O)c2c1)CCCC3	-176
SMILES	aSyn UTR act
CCOC(=O)c1ccc(NC(=O)Nc2ccc(F)cc2)cc1	-106
COc1ccc2cc3cc(C(=O)NCCCN4CCc5ccccc5C4)sc3nc2c1	-198
O=[N+]([O-])c1ccc(-c2cnc3ccccc3n2)cc1	-124
O=C(NCCc1ccccc1)Nc1cccc(Cl)c1	-88
CNC(=O)c1c(Br)cnn1-c1ccc(C)cc1	-158
O=C(c1ccco1)N1CCN(c2ccc(F)cc2)CC1	-79
N#CC(C#N)=Cc1ccc(NC(=O)c2ccc(Br)cc2)cc1	-153
CSc1ccccc1NC(=O)COc1ccc(Cl)cc1	-61.9
CCC1C(=O)n2nc(-c3ccccc3)cc2N=C1C (stereo not drawn)	-143
Cc1ccc(C(=O)Oc2ccc(/C=N/NC(N)=O)cc2)cc1	-124
CC(C)(O)C(=O)N=Nc1c(O)[nH]c2ccccc12	-96
c1ccc(C2=NNC(=NC3CC3)SC2)cc1	-
COc1ccc(/C=N/NC(=O)c2ccncc2)cc1COc1ccc(NC(C)=O)cc1	-
COc1ccc(C2CC(c3ccccc3OC(C)=O)=NN2C(C)=O)cc1 (stereo not drawn)	-79
CCCn1c(NC(=O)c2ccc([N+](=O)[O-])o2)nc2ccccc21	-88.5
O=C(Oc1ccc(/C=N/NC(=O)c2ccccn2)cc1)c1ccc(Br)cc1	-124
COc1ccc2nc(NC(=O)CSc3nc4ccccc4o3)sc2c1	-153
COc1ccccc1NC(=O)Nc1ccc2c(c1)OCCO2	-131
COc1ccc(-c2csc3nc(-c4ccccc4F)oc(=O)c23)cc1	-101.0
CCCCN1C(=O)Cc2c1nc(N)c1c(N)nc(N(CCC)CCC)c(C#N)c21	-
Brc1ccc2nc(CSc3ncn[nH]3)cn2c1	-68
O=C(CSc1nncs1)NC(=O)Nc1ccc2c(c1)OCCO2	-133.6
CCCCOC(=O)Nc1ccc(C(=O)OC)cc1	-110
Cc1ccc(/C=N/c2sc3c(c2C#N)CCC3)s1	-146
CN(C)CCCNc1oc(/C=C/c2ccccc2)nc1C#N	-88
SMILES	aSyn UTR act
Cc1ccc(C(=O)NCCn2cc(SCC(=O)Nc3cc(C)on3)c3ccccc32)cc1	-78
CCCCCCNC(=O)Nc1ccccc1	-88
N#C/C(=C\c1ccc(OC(=O)c2ccc(Cl)s2)cc1)c1nc2ccccc2[nH]1	-287.4
C/C(=N\NC(N)=S)C1=CCC2C3CC[C@H]4CC(O)CC[C@]4(C)C3CC[C@]12C (stereo partly drawn)	-94.6
O=C(CCN1CCN(c2ccccc2)CC1)N/N=C/c1ccccc1O	-
Cc1nn(CCOc2ccccc2)c(=O)n1-c1ccc(F)cc1	-65
Cc1ccc2nc(-c3ccc(NC(=O)c4ccco4)cc3)[nH]c2c1	-163
N/C(=N\OC(=O)c1ccc([N+](=O)[O-])cc1)c1cccnc1	-91.8
Cn1c(/C(C#N)=C(\O)c2ccc([N+](=O)[O-])s2)nc2ccccc21	-115.3
COc1cc2nc(Nc3cccc(F)c3)nc(N)c2cc1OC	-93
CCOc1cccc(C(=O)Nc2ccc(N3CCCC3)cc2)c1	-66
COc1ccccc1OCC(=O)Nc1nc(C)c(C)s1	-83.0
CC(=O)c1ccc(NC(=O)c2ccc3nc(C)sc3c2)cc1	-193
Cc1ccc(-c2cc(C(=O)Nc3nn[nH]n3)c3ccccc3n2)cc1	-69
C/C(=N\NC(=O)C(c1ccccc1)c1ccccc1)c1ccccn1	-
CC(C)Cc1ccc(/C=C/C(=O)N2CCCCC2)cc1	-121.0
Fc1ccc(CSc2nc3ccccc3[nH]2)cc1	-155.2
Cc1cc(Nc2ccccc2)nc(-c2ccccc2O)n1	-101
COc1cc2c(cc1NC(=O)c1ccncc1)oc1ccccc12	-131.9
O=C(N/N=C/C(Br)=C\c1ccccc1)c1ccc2nc[nH]c2c1	-90
CC(=O)c1ccc(OCc2cc(C(=O)N3CCCCC3c3cccnc3)no2)cc1 (stereo not drawn)	-83
c1cncc(-c2noc(CC3CCCCC3)n2)c1	-87
CC1CCCC(C)N1C(=O)CSc1nnc(-c2cccs2)o1 (stereo not drawn)	-82
CC(C)c1ccc(NC(=O)CCc2ccccc2)cc1	-389
CCCC(=O)N1CCCC(C(=O)c2cccc(OC(C)C)c2)C1 (stereo not drawn)	-80
SMILES	aSyn UTR act
CCOc1ccccc1C(=O)Nc1ccsc1C(=O)OC	-
CC(=O)N1c2ccc(S(=O)(=O)N3CCC(C(=O)NCc4ccccc4Cl)CC3)cc2CC1C (stereo not drawn)	-181.5
COc1ccc(OC)c(N/C(C)=C/C(=O)c2ccccc2)c1	-112.7
N#Cc1ccccc1CSc1ccc(-c2nc3ccccc3[nH]2)cn1	-120.5
Brc1ccc(-c2nc(-c3ccncc3)no2)cc1	-184
Cc1ccc(OCC(=O)c2ccc3c(c2)CCCC3)cc1C	-84
COc1cccc(C(=O)NNC(=S)NC2CCCCC2)c1	-63.9
O=C(N/N=C/c1ccc(OC(=O)c2cccs2)cc1)c1ccccn1	-98
S=C(Nc1cc(Cl)cc(Cl)c1)NC1CCN(Cc2ccccc2)CC1	-
CN=c1scc(-c2ccccc2F)n1/N=C/c1ccc[nH]1	-
COc1ccc2nc(NC(=O)CSCC(=O)Nc3cc(C)on3)sc2c1	-101
c1ccc2oc(SCc3nc4ccccc4s3)nc2c1	-149
COc1cc(/C=C2/C(=N)N3N=C(CC(=O)N4CCOCC4)SC3=NC2=O)ccc1OCc1ccc(F)cc1	-101.7
